Consider 23 molecules from PubChem BioAssay (NCATS).

SMILES strings stand for the structures. Values without a mark were called inactive. Inconclusive results are not listed. Activity calls are given as the source filed them. Unless noted, the call rests on the fitted dose curve; in most records, active means well fitted curve in the direction sought with a large enough effect; inconclusive means small, poorly fitted or top-dose-only effect, or another doubt; inactive means no such curve, though single readings can be large; an effect the other way counts as inactive or inconclusive.

The target in assay [1] is 3',5'-cyclic-AMP phosphodiesterase 4B (Homo sapiens) (UniProt Q07343). Nature of the assay: qHTS Assay for Inhibitors of PDE-IV (AID 607; active means well fitted activation curve with a large enough effect in the main read-out, with a control signal flat, not every such curve was filed as active; further: potency means the concentration at half of the fitted maximal effect). The gist of the method:
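The readout is membrane depolarisation from a cAMP-sensing CNG channel, detected with a potential dye at ex 535/em 590. Cells were HEK293-derived (endogenous PDE-IV) at 1000 cells/well, titrated up to 22.9 uM final.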

Assay [2] in a line: Cellular Toxicity (caspase-3) HepG2 (AID 654).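 Further: cells exposed to compound for 16 hours before reading.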 Put shortly: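 HepG2 cells (1500/well) in complete medium were treated with compounds for 16 hr at 37 °C. Caspase-3/7 activity was then read as luminescence from peptide-aminoluciferin cleavage. AC50 came from Hill fits, normalized to DMSO and 100 uM tamoxifen.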
Assay [3] in a line: Cellular Toxicity (caspase-3) Jurkat (AID 655).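 Further: cells exposed to compound for 16 h at 37 °C before reading.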 Put shortly:
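5000 Jurkat cells/well; compound 16 hr, 37 °C; Caspase-Glo 3/7 added, 20 min RT; luminescence read. Norm: DMSO = 0%, tamoxifen 100 uM = 100%. AC50, Hill model.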

The nature of assay [4]: Cellular Toxicity (caspase-3) HUV-EC-C (AID 656). Put shortly:
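qHTS; HUV-EC-C, 1000 cells/well; 5 hr settle, 16 hr cmpd, 37°C; Caspase-Glo 3/7, 20 min RT; luminescence. Norm: DMSO = 0%, tamoxifen 100 uM = 100%. Hill-fit AC50.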

The nature of assay [5]: Cellular Toxicity (caspase-3) SHSY5Y (AID 657). The gist of the method: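 qHTS, SH-SY5Y, 1500 cells/well, 5 h pre-incubation 37 °C; compound 16 h 37 °C; Caspase-Glo 3/7 1 h RT; luminescence. Norm.: DMSO = 0, 10 uM staurosporine = 100%. Hill fit → AC50.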
A short description of assay [6]: Cellular Toxicity (caspase-3) MRC-5 (AID 659). The following applies: Potency: caspase-3 activation. Put shortly: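 MRC-5 human normal lung fibroblasts, 1500 cells/well, treated 16 h at 37 °C in complete medium. Caspase 3/7 measured by Caspase-Glo luminescence after 1 h at room temperature. Normalized to DMSO and 10 uM staurosporine; AC50 from Hill fit.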
The nature of assay [7]: Cellular Toxicity (caspase-3) Mesangial (AID 660). Put shortly:
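Human renal glomerular mesangial cells (1000/well) were treated with compounds for 16 h at 37 °C in complete medium, then caspase 3/7 activity was read by Caspase-Glo luminescence. Data were normalized to DMSO and 100 uM tamoxifen; AC50 from Hill fits.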

Assay [8] is described as follows: Cellular Toxicity (caspase-3) SK-N-SH (AID 661). The settings on record: SK-N-SH caspase-3 activation, qHTS; caspase-3 activation: at 91.7 µM (top of the series), DMSO as zero, staurosporine as full. The gist of the method: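 SK-N-SH human neuroblastoma cells (1500/well) were treated with compounds for 16 hr at 37 °C in complete medium; caspase 3/7 activity was read by Caspase-Glo luminescence. AC50 came from Hill fits of data normalized to DMSO and 10 uM staurosporine.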
In general terms: In qHTS, concentration-response curves come from the screen itself.

The nature of assay [9]: Cellular Toxicity (caspase-3) H-4-II-E (AID 663).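 Further: cells exposed to compound for 16 hr before readout.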 The gist of the method: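 Rat hepatoma H-4-II-E cells (1500/well) plated 5 hr, then exposed to compound titrations for 16 hr at 37 °C. Caspase-Glo 3/7 luminescence read after 20 min at RT; data normalized to DMSO and 100 uM tamoxifen, AC50 from Hill fits.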
Assay [10] in a line: Cellular Toxicity (caspase-3) Hek293 (AID 664).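 Further: cells exposed to compound for 16 h at 37 °C before readout.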 The gist of the method:
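HEK293 cells were exposed to compounds in complete medium for 16 hr at 37 °C, then caspase-3/7 activity was read by Caspase-Glo 3/7 luminescence after 20 min at room temperature. Data normalized to DMSO and 100 uM tamoxifen; AC50 from Hill fits.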

A short description of assay [11]: Cellular Toxicity (caspase-3) N2a (AID 665).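 Further: compound exposure lasted 16 h at 37 °C before readout.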 Put shortly: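 Mouse N2a neuroblastoma cells (1500/well) were treated with compounds for 16 h at 37 °C, then caspase-3/7 activity was read by Caspase-Glo luminescence after 1 h at room temperature. Data were normalized to DMSO and 10 uM staurosporine; AC50 from Hill fits.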
The nature of assay [12]: Cellular Toxicity (caspase-3) NIH 3T3 (AID 666).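 Further: caspase signal read after 16 h compound exposure.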 The gist of the method: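 Mouse NIH 3T3 fibroblasts (1000 cells/well) were treated with compound for 16 hr at 37°C in complete medium; caspase-3/7 activity was read by Caspase-Glo luminescence. Normalized to DMSO and 100 uM tamoxifen; AC50 from Hill fits.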
The target of assay [13] is Guanine nucleotide-binding protein G(i) subunit alpha-1 (Homo sapiens) (UniProt P63096). The assay is described as follows: qHTS Assay for Inhibitors of RGS12 GoLoco Motif Activity (Green Fluorophore) (AID 879).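 Further: negative values mean loss of peptide binding seen as reduced polarization.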 The gist of the method:
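Fluorescence polarization assay: 50 nM Gαi1 with 10 nM FITC-labeled RGS12 GoLoco peptide in 10 mM Tris pH 7.5, 150 mM NaCl, 0.1 mM GDP, 0.05% NP40, 10 min at room temperature with compound.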

Assay [14] concerns the target Cytochrome P450 2C9 (Homo sapiens) (UniProt P11712). Nature of the assay: qHTS Assay for Inhibitors and Substrates of Cytochrome P450 2C9 (AID 883). Further: nearly all actives have a fitted effect of over 60% in size. Further: potency means the concentration at half of the fitted maximal effect. The gist of the method:
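Signal: luciferase luminescence reporting luciferin produced by CYP2C9. Conditions: 10nM enzyme, Luciferin-H 100uM at KM, 25mM KPO4, 37C, 60 min NADPH-driven reaction. Reference: 57uM sulphaphenazole as 100% inhibition.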

Assay [15] has as its target Cytochrome P450 3A4 (Homo sapiens) (UniProt P08684). Nature of the assay: qHTS Assay for Inhibitors and Substrates of Cytochrome P450 3A4 (AID 884). Further: nearly all actives have a fitted effect of over 50% in size. Further: potency means the concentration at half of the fitted maximal effect. The gist of the method: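 20 nM human CYP3A4 with 25 uM Luciferin-PPXE (at KM) in 200 mM KPO4, preincubated 10 min with compound; NADPH regeneration started a 60 min RT reaction. Luciferin detected by luminescence, normalized to 57 uM ketoconazole as full inhibition.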

The target of assay [16] is Cytochrome P450 2D6 (Homo sapiens) (UniProt P10635). The assay is described as follows: qHTS Assay for Inhibitors and Substrates of Cytochrome P450 2D6 (AID 891). Further: nearly all actives have a fitted effect of over 60% in size. Further: potency means the concentration at half of the fitted maximal effect. Put shortly: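 Human CYP2D6 (5 nM) with 30 uM Luciferin-ME EGE (at Km) in 100 mM KPO4, compound preincubated 10 min, then NADPH regeneration system for 60 min at room temperature. Luciferin read by luminescence; normalized to 1.43 uM quinidine.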

A short description of assay [17]: qHTS Assay for Identification of Small Molecule Antagonists for NFkB Signaling Pathway (AID 895; active means well fitted inhibition curve with a large enough effect in the signal ratio, with a control signal flat, not every such curve was filed as active; the % refers to the signal ratio). Put shortly:
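ME-180 NFkB-bla cells (beta-lactamase under NFkB response element), plated overnight, treated with compound then 10 pM TNF alpha (about EC50) for 5 hrs at 37 C. LiveBLAzer FRET read at 460/530 nm emission, 405 nm excitation.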

Assay [18] deals with Cytochrome P450 2C19 (Homo sapiens) (UniProt P33261). Nature of the assay: qHTS Assay for Inhibitors and Substrates of Cytochrome P450 2C19 (AID 899). Further: nearly all actives have a fitted effect of over 60% in size. Further: potency means the concentration at half of the fitted maximal effect. The gist of the method:
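Signal comes from luciferase acting on luciferin released by CYP2C19-mediated hydroxylation of Luciferin-H EGE, 10uM (KM). Assay mix: 5nM enzyme, 50mM KPO4; 60 min at 37C with NADPH regeneration. Data normalized against 57uM ketoconazole.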

Assay [19] has as its target Cytochrome P450 3A4 (Homo sapiens) (UniProt P08684). The assay is described as follows: qHTS Assay for Activators of Cytochrome P450 3A4 (AID 885). Further: nearly all actives have a fitted effect of over 65% in size. Put shortly:
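Steps: enzyme/substrate mix dispensed; compound added, 10 min RT; NADPH regeneration solution added, 60 min RT; luciferin detection buffer stops reaction; 20 min later luminescence measured.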

Assay [20] is described as follows: Confirmation and Secondary Assay for Modulators of Hemoglobin Beta Chain Splicing at IVS2 654 locus (AID 910).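 Further: HeLa cells stably carrying EGFP split by mutant beta-globin IVS2-654 intron.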 Put shortly:
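HeLa cells stably expressing EGFP interrupted by β-globin IVS2-654 intron, seeded overnight in Opti-MEM/2% FCS, then treated 2 days at 37 °C. Restored splicing read as total peak GFP intensity per well by laser scanning cytometry (488 nm excitation, 500–520 nm emission); 500 nM antisense PNA as control.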

Chain of 3',5'-cyclic-AMP phosphodiesterase 4B (Homo sapiens) (Q07343 whole entry, looked up): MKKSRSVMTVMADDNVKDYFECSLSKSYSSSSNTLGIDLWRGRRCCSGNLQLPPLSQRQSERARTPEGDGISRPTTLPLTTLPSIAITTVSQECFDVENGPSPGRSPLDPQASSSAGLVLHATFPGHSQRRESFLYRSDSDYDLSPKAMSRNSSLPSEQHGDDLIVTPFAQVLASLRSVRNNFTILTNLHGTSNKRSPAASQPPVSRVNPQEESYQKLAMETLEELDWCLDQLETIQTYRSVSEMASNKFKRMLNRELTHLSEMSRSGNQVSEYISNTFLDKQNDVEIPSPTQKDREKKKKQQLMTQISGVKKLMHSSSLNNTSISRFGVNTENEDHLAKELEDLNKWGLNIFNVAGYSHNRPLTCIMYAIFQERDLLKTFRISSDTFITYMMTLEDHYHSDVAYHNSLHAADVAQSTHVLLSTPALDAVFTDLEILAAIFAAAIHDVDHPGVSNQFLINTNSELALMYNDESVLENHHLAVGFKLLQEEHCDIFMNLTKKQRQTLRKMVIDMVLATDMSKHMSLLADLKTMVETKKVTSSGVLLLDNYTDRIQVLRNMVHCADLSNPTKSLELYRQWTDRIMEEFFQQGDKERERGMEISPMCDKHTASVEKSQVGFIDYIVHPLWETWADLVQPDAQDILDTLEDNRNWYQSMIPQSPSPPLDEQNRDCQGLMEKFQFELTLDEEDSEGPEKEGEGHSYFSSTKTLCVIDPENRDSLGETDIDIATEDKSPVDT
Chain of Cytochrome P450 3A4 (Homo sapiens) (P08684 whole entry, looked up): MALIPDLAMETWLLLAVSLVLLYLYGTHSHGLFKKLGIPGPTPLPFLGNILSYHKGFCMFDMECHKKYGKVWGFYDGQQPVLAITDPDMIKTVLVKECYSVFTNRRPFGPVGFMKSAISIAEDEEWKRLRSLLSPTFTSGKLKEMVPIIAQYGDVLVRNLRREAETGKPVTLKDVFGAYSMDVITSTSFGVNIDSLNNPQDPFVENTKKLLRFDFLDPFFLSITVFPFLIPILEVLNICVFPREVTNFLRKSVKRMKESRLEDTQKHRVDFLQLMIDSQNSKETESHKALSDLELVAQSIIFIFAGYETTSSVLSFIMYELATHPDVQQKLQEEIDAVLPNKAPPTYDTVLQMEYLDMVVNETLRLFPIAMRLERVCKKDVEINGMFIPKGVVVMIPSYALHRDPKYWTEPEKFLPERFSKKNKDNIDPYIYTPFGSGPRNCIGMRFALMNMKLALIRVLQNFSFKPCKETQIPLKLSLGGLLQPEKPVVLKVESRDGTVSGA
Chain of Guanine nucleotide-binding protein G(i) subunit alpha-1 (Homo sapiens) (P63096 whole entry, looked up): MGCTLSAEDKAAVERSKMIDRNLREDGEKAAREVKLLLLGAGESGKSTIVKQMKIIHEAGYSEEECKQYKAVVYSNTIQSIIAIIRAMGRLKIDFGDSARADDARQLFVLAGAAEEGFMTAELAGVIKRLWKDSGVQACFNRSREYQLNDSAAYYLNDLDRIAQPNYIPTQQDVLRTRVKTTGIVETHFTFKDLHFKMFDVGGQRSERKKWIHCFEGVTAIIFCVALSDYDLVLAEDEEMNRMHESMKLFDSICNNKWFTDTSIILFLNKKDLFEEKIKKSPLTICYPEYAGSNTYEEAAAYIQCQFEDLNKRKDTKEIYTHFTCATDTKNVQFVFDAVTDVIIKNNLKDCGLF
Chain of Cytochrome P450 2C9 (Homo sapiens) (P11712 whole entry, looked up): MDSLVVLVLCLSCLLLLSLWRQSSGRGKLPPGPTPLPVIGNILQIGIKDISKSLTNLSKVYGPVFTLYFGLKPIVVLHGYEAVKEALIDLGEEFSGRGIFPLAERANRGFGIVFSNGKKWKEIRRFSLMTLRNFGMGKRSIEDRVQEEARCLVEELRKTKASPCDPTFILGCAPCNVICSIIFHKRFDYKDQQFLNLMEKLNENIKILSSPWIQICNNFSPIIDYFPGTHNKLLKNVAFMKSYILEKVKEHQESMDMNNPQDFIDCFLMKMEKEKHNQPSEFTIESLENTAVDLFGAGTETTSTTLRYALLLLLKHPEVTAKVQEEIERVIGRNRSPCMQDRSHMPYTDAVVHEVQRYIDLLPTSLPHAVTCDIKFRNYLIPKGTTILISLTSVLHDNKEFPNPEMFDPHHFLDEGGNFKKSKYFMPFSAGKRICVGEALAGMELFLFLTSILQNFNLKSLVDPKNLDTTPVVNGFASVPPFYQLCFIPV
Chain of Cytochrome P450 2D6 (Homo sapiens) (P10635 whole entry, looked up): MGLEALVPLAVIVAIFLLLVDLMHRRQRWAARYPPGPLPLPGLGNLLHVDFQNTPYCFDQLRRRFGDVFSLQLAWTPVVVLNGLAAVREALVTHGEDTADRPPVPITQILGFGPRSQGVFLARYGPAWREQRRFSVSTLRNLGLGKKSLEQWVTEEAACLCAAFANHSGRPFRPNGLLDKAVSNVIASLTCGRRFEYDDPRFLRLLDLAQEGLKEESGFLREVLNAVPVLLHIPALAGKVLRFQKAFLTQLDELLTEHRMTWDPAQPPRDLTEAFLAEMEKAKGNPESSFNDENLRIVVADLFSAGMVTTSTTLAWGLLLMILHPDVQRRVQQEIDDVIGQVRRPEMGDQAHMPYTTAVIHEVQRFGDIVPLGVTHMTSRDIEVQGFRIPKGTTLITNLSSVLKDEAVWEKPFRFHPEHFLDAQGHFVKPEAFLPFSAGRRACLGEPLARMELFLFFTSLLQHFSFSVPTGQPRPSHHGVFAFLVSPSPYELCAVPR
Chain of Cytochrome P450 2C19 (Homo sapiens) (P33261 whole entry, looked up): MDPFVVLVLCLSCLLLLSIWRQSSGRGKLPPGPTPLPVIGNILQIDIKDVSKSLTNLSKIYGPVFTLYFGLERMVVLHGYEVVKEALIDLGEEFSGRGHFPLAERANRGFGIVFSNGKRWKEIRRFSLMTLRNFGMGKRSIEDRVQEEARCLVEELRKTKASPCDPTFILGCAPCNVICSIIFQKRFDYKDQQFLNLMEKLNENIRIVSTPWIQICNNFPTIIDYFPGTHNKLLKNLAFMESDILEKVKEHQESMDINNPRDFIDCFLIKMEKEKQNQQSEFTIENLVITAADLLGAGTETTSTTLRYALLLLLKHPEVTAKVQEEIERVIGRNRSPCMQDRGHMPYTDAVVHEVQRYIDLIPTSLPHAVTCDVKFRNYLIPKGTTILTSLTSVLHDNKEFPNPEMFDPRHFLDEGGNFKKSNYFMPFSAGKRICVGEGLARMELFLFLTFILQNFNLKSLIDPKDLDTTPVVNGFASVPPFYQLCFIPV

In the case of `O=C1C=CC(=O)C=C1`, the Potency entry in assay [1], in assay [3], in [6], in assay [8], in [12] and in assay [13] was “inactive” each time. For the same molecule, the Potency result in assay [14], in [15], in assay [16], in assay [17] and in assay [18] was “inactive” throughout. Also, the molecule was classed as inactive in assay [2], in [4], in assay [5], in assay [7], in assay [9] and in assay [10]. For the same molecule, in assay [11], the outcome was inactive.

Turning to `CCCN(CCC)CCc1ccc(O)c(O)c1`, the Potency entry in assay [1] and in assay [13] was “inactive” throughout.

`CN(N=O)c1cc(O)ccc1O`: in assay [1], the Potency result was “inactive”.

`CCS(=O)(=O)Nc1cccc(C(=C2CCCCC2)c2cnc[nH]2)c1`: the Potency entry in assay [1] and in [13] was “inactive” in each case. Besides, the Potency in assay [14] is 631 nM (active); in assay [15], 316 nM (active); in assay [16], 7940 nM (active); in [18], 7.9 nM (active). Moreover, in assay [19], the molecule was called inactive.

Regarding `CCCN(CCC)C1Cc2cc(OC)c(OC)cc2C1`, the Potency result in assay [1], in assay [13], in assay [14] and in assay [17] was “inactive” throughout.

As for `CCN(CCCl)Cc1ccccc1Br`, the Potency result in assay [1] and in [13] was “inactive” in each case.

As to `NNC(N)=O`, the Potency result in assay [1], in assay [3], in [6], in assay [8], in [12] and in assay [13] was “inactive” in each case. For the same molecule, the Potency entry in assay [15] is “inactive”. Further, the molecule was called inactive in assay [2], in assay [4], in assay [5], in assay [7], in [9] and in [10]. In addition, the molecule was classed as inactive in assay [11].

Take `CN1CCc2cc(O)cc3c2[C@H]1Cc1ccc(O)c(O)c1-3`: the Potency result in assay [1] was “inactive”.

Take `c1cc2c(c(NC3=NCCN3)c1)CCCC2`: the Potency entry in assay [1] is “inactive”.

In the case of `O=S(=O)(O)c1cc(O)ccc1O`, the Potency result in assay [1] is “inactive”.

In the case of `c1ccc2cc(CC3=NCCN3)ccc2c1`, the Potency entry in [1] and in assay [13] was “inactive” in each case.

Turning to `C[C@@H]1O[C@H](C[N+](C)(C)C)CS1`, the Potency in assay [1] was 1260 nM (active). In addition, the Potency entry in assay [13] was “inactive”.

On to `CC(=O)NBr`, for which the Potency result in assay [1] and in assay [13] was “inactive” in each case.

As for `CN1CCC(c2c[nH]c3ccc(O)cc23)CC1`, the Potency result in assay [1] and in assay [13] was “inactive” in each case. In assay [19], the call was inactive.

On to `CCCn1c(C)c(C(=O)c2ccc3ccccc3c2)c2ccccc21`, for which the Potency entry in [1], in assay [13] and in assay [15] was “inactive” in each case. Moreover, the Potency in [18] was 7940 nM (active).

As to `c1ccc2c(N3CCNCC3)cccc2c1`, the Potency entry in assay [1] and in [13] was “inactive” in each case.

In the case of `CN(N=O)c1ccc(O)c(O)c1`, in assay [14], the Potency entry was “inactive”.

Consider `CC(C)(C)c1cc(C=C(C#N)C#N)cc(C(C)(C)C)c1O`, for which, in assay [13], the Potency result is “inactive”. The Potency is 31.6 nM (active) in [14] and 3160 nM (active) in [15]. The call in assay [19] was inactive.

Take `O=C1C=C2C=C[C@@H]3C[C@@]2(O1)[C@H]1CCCCN31`: the Potency entry in assay [15] is “inactive”.

Regarding `O=C1CCO1`, the molecule was classed as inactive in assay [2], in [4], in assay [5], in assay [7], in assay [9] and in [10]. Also, the molecule was called inactive in [11] and in [20]. Further, the Potency result in assay [3], in assay [6], in assay [8], in assay [12] and in assay [15] was “inactive” throughout.

Take `COc1ccc(OC)c(C(O)C(C)N)c1` (stereo unspecified): the Potency entry in assay [15] is “inactive”. Besides, the molecule was called inactive in assay [20].

For the molecule `COc1ccc2c(c1)c(CCN1CCOCC1)c(C)n2C(=O)c1cccc(Cl)c1Cl`, the Potency in [15] is 3160 nM (active). Moreover, the molecule was called inactive in assay [19].

Turning to `C[N+](C)(C)CC#CCN1CCCC1=O`, the Potency entry in assay [13] was “inactive”. The Potency in assay [16] was 3980 nM (active).
